Experimental data reported in PubChem BioAssay (EPA / NIEHS).
Inconclusive results are not listed. Active and inactive are the calls of the source. How the source made its calls: active means hit-call score of the fitted dose curve at least 0.9, where 1 is the maximum; inconclusive means response in the unintended direction; inactive means score below 0.9.

test: CLD_ACTIN_6hr: CellzDirect (CLD) Gene Expression Assay for Baseline Control (Actin) at 6 hours (AID 2283676)
Procedure: CLD_6hr is a cell-based, multiplexed-readout assay that uses hepatocyte, a human liver primary cell, with measurements taken at 6 hours after chemical dosing in a 96-well plate.CLD_ACTIN_6hr is one of 16 assay component(s) measured or calculated from the CLD_6hr assay. It is designed to make measurements of mRNA induction, a form of inducible reporter, as detected with chemiluminescence signals by Quantitative Nuclease Protection Assay (qNPA) technology.Data from the assay component CLD_ACTIN_6hr was analyzed at the endpoint, CLD_ACTIN_6hr, in the positive analysis fitting direction relative to DMSO as the negative control and baseline of activity. Using a type of inducible reporter, gain-of-signal activity can be used to understand changes in the reporter gene as they relate to the gene ACTA1. Furthermore, this assay endpoint can be referred to as a secondary readout, because this assay has produced multiple assay endpoints where this one serves a background control function. To generalize the intended target to other relatable targets, this assay endpoint is annotated to the background measurement intended target family, where subfamily is baseline control.
Human hepatocyte cultures were treated daily for two consecutive days with fresh dosing solutions containing appropriate concentrations of the 320 ToxCast chemicals (chemical identities were blinded to CellzDirect and other ToxCast collaborators), vehicle control (0.2% DMSO), and positive control inducers as summarized in Table 1. Due to the large number of treatment groups and chemicals examined, the ToxCast chemicals were divided into two groups (spanning two independent cultures of hepatocytes from separate donor preparations (Hu778: ToxCast plates 1 and 2; Hu776: ToxCast plates 3 and 4). Each preparation of human hepatocyte cultures was treated with respective vehicle control, medium only control, set of six positive controls/reference chemicals for the five hepatic receptor pathways, and a subset of eight of the ToxCast chemicals (indoxacarb, pyrithiobac-sodium, norflurazon, cyhalofop-butyl, methomyl, thiram, acetochlor, and propiconazole). These replicate data, coupled with internal replicates designed within the blinded ToxCast chemical library, provided additional data to evaluate interindividual differences between hepatocyte preparations and their potential impact on chemical profiles.Cell morphology and integrity were evaluated using phase-contrast microscopy as an indicator of hepatocyte cell health (Tyson & Green, 1987). Cultures for each treatment group (i.e., media, vehicle [0.2% DMSO], positive control inducers [multiple concentrations], and the ToxCast chemicals [multiple concentrations]) were observed and cell morphology was assessed relative to vehicle control cultures at each harvest time point (0, 6, 24, or 48 h). […] Images were evaluated at the conclusion of the study to assess changes in cell integrity and account for the effects of chemical exposure on uncharacteristic changes in concentration-dependent gene expression profiles. The results from these determinations of apparent cytotoxicity were annotated (yes/no) alongside the corresponding qNPA data for reference.At the conclusion of each treatment period, hepatocyte cultures (96-well) were washed with 1 volume of HBSS, lysed by addition of 25 ul ArrayPlate lysis buffer (HTG, Tucson, AZ), and 70 ul/well of Denaturation Oil, denatured by incubation at 95C for 10 min, and frozen at approximately -70C until analysis by nuclease protection assay (qNPA) (Roberts et al., 2007). For qNPA analysis, cell lysates were thawed at 50C for approximately 30 min, qNPA probes were added, and samples were incubated at 95C for 10 min to begin the detection process by denaturing the target RNA, dissociating the duplexes and secondary structure hybridization. At the conclusion of the hybridization period, S1 nuclease reagent was added to each sample to digest all nonprotected nucleotides at 50C for 60-90 min. […]

Structure (SMILES)	outcome
CCOC(=O)CC(SP(=O)(OC)OC)C(=O)OCC (stereo not given)	inactive
COc1cc(OC)nc(Sc2cccc(Cl)c2C(=O)O)n1	inactive
CN(C)C(=O)Nc1cccc(C(F)(F)F)c1	inactive
CCOP(=O)(SC(C)CC)N1CCSC1=O (stereo not given)	inactive
CN1COCN(Cc2cnc(Cl)s2)C1=N[N+](=O)[O-]	inactive
CSc1nnc(C(C)(C)C)c(=O)n1N	inactive
CCOP(=O)(OCC)Oc1cc(C)nc(C(C)C)n1	inactive
Cc1nn(-c2cc(NS(C)(=O)=O)c(Cl)cc2Cl)c(=O)n1C(F)F	inactive
CCCCOC(=O)[C@@H](C)Oc1ccc(Oc2ccc(C#N)cc2F)cc1	inactive
CCOP(=S)(OCC)SCCSCC	inactive
CC(C)=CC1C(C(=O)OCN2C(=O)C3=C(CCCC3)C2=O)C1(C)C (stereo not given)	inactive
O=C(O)c1cc(Oc2ccc(C(F)(F)F)cc2Cl)ccc1[N+](=O)[O-]	inactive
CC(C)[C@H](C(=O)O[C@H](C#N)c1cccc(Oc2ccccc2)c1)c1ccc(Cl)cc1	inactive
CC(Oc1cccc(Cl)c1)C(=O)O (stereo not given)	inactive
CC(C)N(C(=O)SCC(Cl)=C(Cl)Cl)C(C)C	inactive
CN(C)[C@@H]1C(=O)C(C(N)=O)=C(O)[C@@]2(O)C(=O)C3=C(O)c4c(O)cccc4[C@@](C)(O)[C@H]3[C@H](O)[C@@H]12	inactive
COP(=O)(NC(C)=O)SC (stereo not given)	inactive
CNc1cnn(-c2cccc(C(F)(F)F)c2)c(=O)c1Cl	inactive
CCCOCC(=Nc1ccc(Cl)cc1C(F)(F)F)n1ccnc1	inactive
CCc1cnc(C2=NC(C)(C(C)C)C(=O)N2)c(C(=O)O)c1 (stereo not given)	inactive

Structure (SMILES)	outcome
Cc1cc(C2CC2)nc(Nc2ccccc2)n1	inactive
CCCCN(CC)c1c([N+](=O)[O-])cc(C(F)(F)F)cc1[N+](=O)[O-]	inactive
C[N+]1(C)CCCCC1	inactive
COc1ccc(C(=CC(=O)N2CCOCC2)c2ccc(Cl)cc2)cc1OC	inactive
CC1=NNC(=O)N(/N=C/c2cccnc2)C1	inactive
CCc1cccc(C)c1N(C(=O)CCl)C(C)COC (stereo not given)	inactive
CCOP(=S)(OCC)Oc1cc(C)nc(C(C)C)n1	inactive
CC(=NC#N)N(C)Cc1ccc(Cl)nc1	inactive
N#CSCSC#N	inactive
S=C1NCCN1	inactive
CN(C)NC(=O)CCC(=O)O	inactive
CCOP(=S)(Oc1cnc(C(C)(C)C)nc1)OC(C)C (stereo not given)	inactive
CNC(=O)ON=C(C)SC	inactive
CCCOc1nn(C(=O)NS(=O)(=O)c2ccccc2C(=O)OC)c(=O)n1C	inactive
Nc1c(Cl)cc([N+](=O)[O-])cc1Cl	inactive
CNC(=O)ON=C(SC)C(=O)N(C)C	inactive
CCOP(=S)(OCC)OC(Cl)C(Cl)(Cl)Cl (stereo not given)	inactive
C=C(C)[C@H]1Cc2c(ccc3c2O[C@@H]2COc4cc(OC)c(OC)cc4[C@@H]2C3=O)O1	inactive
CCCCSP(=O)(SCCCC)SCCCC	inactive
CSC1=N[C@@](C)(c2ccccc2)C(=O)N1Nc1ccccc1	inactive
